Results on five molecules are retold here after PubChem BioAssay (NCATS).

Experiment [1] can be described thus: Cell Viability - BJ (AID 421; calls by dose curve;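 also: potency is read from the fitted curve at half-maximal effect; cells exposed to compound for 40 hours at 37 °C before readout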). Particulars: BJ fibroblast viability, qHTS. A digest of the protocol: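 Normal human BJ foreskin fibroblasts, 1500/well in complete medium, treated 40 hr at 37 °C. Cellular ATP by CellTiter-Glo luminescence; normalized to DMSO and 100 uM tamoxifen, AC50 from Hill fit.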
On the technique in general: Quantitative high-throughput screening tests each substance at several concentrations.

Experiment [2] can be described thus: Cell Viability - HepG2 (AID 433; calls by dose curve;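 also: potency is read from the fitted curve at half-maximal effect; potency for ATP loss meaning cytotoxicity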). Particulars: qHTS. Put shortly: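 Cytotoxicity read as ATP loss (CellTiter-Glo luminescence) after 40 hr compound exposure of HepG2, 1500 cells/well, 37 °C. AC50 by Hill equation; 0% set by DMSO, 100% inhibition by 100 uM tamoxifen.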
The nature of experiment [3]: Cell Viability - MRC5 (AID 434; calls by dose curve;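 also: potency is read from the fitted curve at half-maximal effect; cells exposed to compound for 40 hours at 37 °C; potency reflects cytotoxicity seen as loss of intracellular ATP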). The following applies: MRC5 lung fibroblast viability, qHTS. A digest of the protocol:
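Decrease in intracellular ATP, quantified by luciferase light output, reflects compound toxicity toward MRC5 cells exposed for 40 hr in complete culture medium. Concentration-response curves, scaled between DMSO and 100 uM tamoxifen, gave AC50 values.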

Experiment [4] in a line: Cell Viability - HUV-EC-C (AID 542). Also: % is scaled to controls: 0 for no effect and ±100 for the full control effect; nearly all actives have a fitted effect of over 35% in size. Put shortly:
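Concentration-dependent ATP loss in HUV-EC-C cells is the measure. Exposure lasts 40 hr at 37 °C; luminescence follows CellTiter-Glo addition, and Hill fits give AC50.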

Experiment [5] in a line: Cellular Toxicity (caspase-3) H-4-II-E (AID 663).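 Also: cells exposed to compound for 16 hr before readout.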 Particulars: Potency: caspase-3 activation. Put shortly: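 Caspase 3/7 activation measured in H-4-II-E cells in complete culture medium after 16 hr treatment at 37 °C, using luciferase-coupled substrate readout; AC50 values come from Hill-equation fits of normalized concentration-response data.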
A short description of experiment [6]: Cellular Toxicity (caspase-3) NIH 3T3 (AID 666).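 Also: caspase signal read after 16 h compound exposure.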 A digest of the protocol: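 Activity: caspase-3/7 induction, NIH 3T3 cells, 16 hr treatment at 37°C, luminescent Caspase-Glo detection; AC50 via Hill equation.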
Experiment [7] concerns the target Cytochrome P450 3A4 (Homo sapiens) (UniProt P08684). As to the kind of experiment: qHTS Assay for Inhibitors and Substrates of Cytochrome P450 3A4 (AID 884). Also: nearly all actives have a fitted effect of over 50% in size. Also: potency is read from the fitted curve at half-maximal effect. Put shortly: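 Luminescent readout of luciferin produced by CYP3A4 (20 nM) dealkylation of Luciferin-PPXE, 25 uM (its KM). NADPH-driven reaction ran 60 min at RT after 10 min compound preincubation; data scaled to 57 uM ketoconazole as 100% inhibition.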

The nature of experiment [8]: MultiTox-Fluor Cytotoxicity Assay - LYMP1-001 - Dead Cells (AID 946).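 Also: 0% = DMSO and 100% = tetraoctylammonium bromide.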 A digest of the protocol: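 LYMP1-001 lymphoblastoid cells (2500/well) treated 16 h at 37 C. Dead-cell protease cleavage of bis-AAF-R110 read at Ex/Em 485/520. Normalized to DMSO and 15 uM tetraoctylammonium bromide; AC50 from Hill fits.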
Experiment [9] in a line: Cell Viability - LYMP1-002 - Assay at 16 hr (AID 948).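 Also: 0% = DMSO alone and full effect = 92 µM tetraoctylammonium bromide.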 A digest of the protocol:
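ATP luminescence (CellTiter-Glo) was measured after 16 hr compound exposure at 37 C of 2500 lymphoblastoid LYMP1-002 cells per well. Concentration-response curves were fitted with the Hill equation to give AC50.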

Experiment [10] is described as follows: MultiTox-Fluor Cytotoxicity Assay - LYMP1-002 - Live Cells (AID 955). Also: % is scaled to controls: 0 for no effect and ±100 for the full control effect. A digest of the protocol:
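In this qHTS viability format, lymphoblastoid cells (LYMP1-002, human) received compound for 16 hr at 37 C. Fluorogenic GF-AFC cleavage by viable cells was detected at 405/510 nm after 1 h at room temperature.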

A short description of experiment [11]: MultiTox-Fluor Cytotoxicity Assay - LYMP1-002 - Dead Cells (AID 960).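 Also: 0% = DMSO and 100% = tetraoctylammonium bromide; nearly all actives have a fitted effect of over 60% in size.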 Put shortly: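 Concentration-dependent increases in membrane-leaked protease activity are quantified in LYMP1-002 cells after 16 hr treatment; values are normalized against DMSO and tetraoctylammonium bromide (15 uM) controls and AC50 derived by Hill modeling.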
Experiment [12] is described as follows: MultiTox-Fluor Cytotoxicity Assay - LYMP1-003 - Dead Cells (AID 961).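 Also: 0% = DMSO and 100% = tetraoctylammonium bromide; nearly all actives have a fitted effect of over 70% in size.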 Put shortly:
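LYMP1-003 human lymphoblastoid cells (2500/well) exposed to compound 16 h at 37 C in complete medium; dead-cell protease read with bis-AAF-R110 fluorescence (Ex/Em 485/520) after 60 min at room temperature. Normalized to DMSO and 15 uM tetraoctylammonium bromide; AC50 from Hill fit.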

A short description of experiment [13]: MultiTox-Fluor Cytotoxicity Assay - LYMP1-003 - Live Cells (AID 962).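 Also: 0% = DMSO only and full loss = 92 µM tetraoctylammonium bromide; cytotoxic hits lower the live-cell protease signal.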 A digest of the protocol:
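Human lymphoblastoid line LYMP1-003 in complete culture medium, treated 16 hr with titrated compounds. Viable cells quantified via cell-permeant GF-AFC substrate fluorescence; AC50 derived by Hill fitting.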

Experiment [14] can be described thus: Cell Viability - LYMP2-018 (AID 985).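 Also: compound exposure lasted 24 hr at 37 °C; plate controls were DMSO only for no effect and tetraoctylammonium bromide at 92 µM for full effect; nearly all actives have a fitted effect of over 50% in size.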 Put shortly: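 In this qHTS viability assay, cells are treated for 24 hr and cellular ATP is quantified by luciferase-based luminescence, with tetraoctylammonium bromide as positive control.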
Experiment [15] can be described thus: Cell Viability - LYMP1-002 - Assay at 24 hr (AID 993). Also: % is scaled to controls: 0 for no effect and ±100 for the full control effect. Put shortly:
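Viability was judged from intracellular ATP using a luciferase read-out, following a 24-hour compound incubation at 37 C of lymphoblastoid cells seeded at 2500 per well. Concentration-response data were fitted to the Hill equation for AC50.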

Experiment [16] in a line: qHTS assay for small molecule antagonists of retinoid X receptor alpha signaling (AID 588546; active = well fitted inhibition curve with a large enough effect in the signal ratio, with a control signal flat, not every such curve was filed as active; the % refers to the signal ratio;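 also: cells stimulated with 9-cis-retinoic acid as agonist; % is scaled to controls: 0 for no effect and ±100 for the full control effect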). Particulars: HEK293T RXRa-UAS-bla, beta-lactamase ratio, antagonist mode; measured here: W530 green channel, cytotoxicity proxy. Put shortly:
(§1)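 Beta-lactamase reporter inhibition, read as CCF4 fluorescence ratio (ex 405, em 460/530 nm) after 2 h at RT. HEK293T UAS-bla cells, 2500/well, were stimulated with 9-cis-RA at 500 or 100 nM final alongside test compound for 18 h at 37 C.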

Experiment [17] addresses Retinoic acid receptor RXR-alpha (Homo sapiens) (UniProt P19793). The description is as above. Particulars: HEK293T RXRa-UAS-bla, beta-lactamase ratio, antagonist mode. Put shortly: as §1
The nature of experiment [18]: qHTS assay for small molecule disruptors of the mitochondrial membrane potential - 5 hr assay (AID 651755; calls by dose curve; also: nearly all actives have a fitted effect of over 40% in size; also: potency is read from the fitted curve at half-maximal effect). Put shortly:
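Seed HepG2 overnight, add compound, incubate 5 hr at 37C and 5% CO2, stain 30 min with Mito-MPS, then measure monomer (490/535 nm) and aggregate (540/590 nm) fluorescence.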

Experiment [19] can be described thus: qHTS assay for cell viability of HEK293 cells (AID 743288). Also: % is scaled to controls: 0 for no effect and ±100 for the full control effect; nearly all actives have a fitted effect of over 50% in size. The following applies: ATP luminescence (CellTiter-Glo), 18 h; max response: stronger effect = lower value. Put shortly: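 Readout is luciferase-coupled ATP content (CellTiter-Glo luminescence, 30 min room temperature) as a measure of metabolically competent cells. Parental HEK293 cells were plated 5 h or more before compound addition, then treated 18 h at 37 C.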

Experiment [20] is described as follows: Cellular Toxicity (caspase-3) Jurkat (AID 655).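 Also: cells exposed to compound for 16 h at 37 °C before reading.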 The following applies: Jurkat caspase-3 activation, luminescence; caspase-3 activation: at 92.2 µM (top of the series), DMSO = 0%, tamoxifen = 100%. A digest of the protocol: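 Luminescent Caspase-Glo 3/7 read-out (20 min, room temperature) after 16 h compound treatment at 37 C of 5000 Jurkat cells per well. AC50 derived by Hill-equation fitting, scaled between DMSO basal and 100 uM tamoxifen stimulation.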

Inconclusive results are not listed. Active and inactive are the calls of the source. Unless noted, calls follow the shape of the dose curve; as a rule, active = well fitted curve in the direction sought with a large enough effect; inconclusive = small, poorly fitted or top-dose-only effect, or another doubt; inactive = no such curve, though single readings can be large; an effect the other way counts as inactive or inconclusive.

Sequence of Retinoic acid receptor RXR-alpha (Homo sapiens) (P19793 whole entry, looked up): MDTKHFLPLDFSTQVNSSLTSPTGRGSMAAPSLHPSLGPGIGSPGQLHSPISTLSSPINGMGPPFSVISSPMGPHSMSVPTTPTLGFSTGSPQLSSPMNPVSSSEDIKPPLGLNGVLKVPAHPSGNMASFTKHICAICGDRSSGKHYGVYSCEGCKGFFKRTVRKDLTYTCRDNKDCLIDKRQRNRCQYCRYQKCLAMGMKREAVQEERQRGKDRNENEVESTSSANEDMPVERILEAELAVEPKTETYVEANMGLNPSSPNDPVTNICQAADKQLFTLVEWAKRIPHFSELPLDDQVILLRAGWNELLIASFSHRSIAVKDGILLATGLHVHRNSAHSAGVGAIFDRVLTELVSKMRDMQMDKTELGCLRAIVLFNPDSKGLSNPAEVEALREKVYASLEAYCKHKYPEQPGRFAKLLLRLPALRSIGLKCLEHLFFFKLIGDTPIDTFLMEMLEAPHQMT
Sequence of Cytochrome P450 3A4 (Homo sapiens) (P08684 whole entry, looked up): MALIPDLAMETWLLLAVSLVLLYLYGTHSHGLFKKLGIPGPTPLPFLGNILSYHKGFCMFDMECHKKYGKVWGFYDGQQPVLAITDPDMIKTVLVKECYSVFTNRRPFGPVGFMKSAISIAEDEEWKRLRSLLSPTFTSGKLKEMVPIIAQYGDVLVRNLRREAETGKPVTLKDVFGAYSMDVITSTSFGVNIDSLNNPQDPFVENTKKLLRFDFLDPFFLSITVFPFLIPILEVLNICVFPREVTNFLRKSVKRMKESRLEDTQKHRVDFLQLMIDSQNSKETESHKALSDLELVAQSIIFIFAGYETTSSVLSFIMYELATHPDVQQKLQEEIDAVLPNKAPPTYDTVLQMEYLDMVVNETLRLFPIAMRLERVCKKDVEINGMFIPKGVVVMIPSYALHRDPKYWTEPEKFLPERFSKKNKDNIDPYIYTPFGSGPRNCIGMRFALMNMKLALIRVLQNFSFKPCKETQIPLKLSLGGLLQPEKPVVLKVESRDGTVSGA

For the molecule `O=C1OC(=O)c2ccccc21`, the Potency in [1], in experiment [2] and in [3] was > 92 µM (inactive) each time. The Potency result in experiment [4], in experiment [5], in experiment [7], in experiment [8], in [9] and in experiment [11] was “inactive” in each case. In addition, the Potency entry in [12], in [13], in [14], in experiment [15] and in experiment [18] was “inactive” each time. Further, the outcome in experiment [6] and in [10] was inactive. For the same molecule, the max response is 4.94% in experiment [16], 20.4% (inactive) in experiment [17] and -11.3% (inactive) in experiment [19].
Consider `O=[N+]([O-])c1cccc(I)c1`, for which the Potency in experiment [1], in [2] and in experiment [3] was > 92 µM (inactive) in each case. Moreover, the Potency entry in experiment [4], in [20], in [5], in experiment [7], in [8] and in experiment [9] was “inactive” throughout. For the same molecule, the Potency result in experiment [11], in experiment [12], in [13], in experiment [14], in [15] and in experiment [18] was “inactive” each time. Also, the molecule was classed as inactive in experiment [6] and in [10]. The max response is -5.01% in experiment [16], -4.26% (inactive) in experiment [17] and -9.2% (inactive) in [19].
Consider `CCCCC(CC)COP(=O)(OCC(CC)CCCC)OCC(CC)CCCC` (stereo unspecified), for which the Potency in experiment [1], in experiment [2] and in experiment [3] was > 92 µM (inactive) throughout. Also, the Potency result in experiment [4], in [20], in experiment [5], in experiment [8], in experiment [9] and in [12] was “inactive” in each case. Moreover, the Potency entry in experiment [13], in experiment [14], in experiment [15] and in [18] was “inactive” each time. For the same molecule, the molecule was classed as inactive in experiment [6] and in [10]. In addition, the max response in experiment [16] was -7.24%; in experiment [17], -4.08% (inactive); in experiment [19], -14.3% (inactive).
Consider `Nc1ccc(N)c(Cl)c1`, for which the Potency in experiment [1] was > 92 µM (inactive); in experiment [2], > 92 µM (inactive); in experiment [3] it was > 92 µM (inactive); in experiment [7] it was 10 µM (active); in [18] it was 10.6 µM (active). The Potency result in [4], in experiment [20], in experiment [5], in [8], in experiment [9] and in experiment [11] was “inactive” in each case. Besides, the Potency entry in [12], in experiment [14] and in experiment [15] was “inactive” in each case. The result in experiment [6] and in experiment [10] was inactive. For the same molecule, the max response in experiment [16] is 4.58%; in [17] it was 9.54% (inactive); in experiment [19], -4.85% (inactive).
With `Nc1cnn([C@@H]2O[C@H](CO)[C@@H](O)[C@H]2O)c(=O)n1`, the Potency in experiment [1], in experiment [2] and in [3] was > 92 µM (inactive) in each case. The Potency entry in experiment [4], in experiment [20], in experiment [5], in experiment [7], in experiment [8] and in experiment [9] was “inactive” each time. For the same molecule, the Potency entry in experiment [11], in [12], in [13], in [14], in experiment [15] and in experiment [18] was “inactive” throughout. For the same molecule, the outcome in [6] and in [10] was inactive. For the same molecule, the results for the max response in [16], in [17] and in [19] were 8.26%, -17.1% (inactive) and 3.95% (inactive), respectively.
